PubChem BioAssay (NCI)
This is part of a sample that, as a whole, favours compounds with a hit. Of some 83,000 tested, about 20% had one in any assay.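 Cell lines were cultured in 96-well plates, exposed to a single compound concentration, and assessed for percent growth 48 hours later.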 Active and inactive are the calls of the source. How the source made its calls: active means growth percent below 10; inactive means the rest.

Tested on: MDA-MB-435 melanoma
Assay: NCI-60 one-dose screen, 48 h (100 = growth as untreated, 0 = no growth, -100 = all killed)
Settings: 10 µM unless noted

Structure (SMILES)	growth
Cn1cc(C=O)c2nccnc21	106% (inactive)
CC(=O)O[C@@H]1CC[C@]2(C)[C@H]3CC[C@]4(C)C(=O)CC[C@H]4[C@@H]3C[C@@H]3SC(N)=N[C@@]32C1	2.34% (active)
OCCNC(Cc1ccccc1)c1ccc2c(c1)OCO2 (stereo unspecified)	108% (inactive)
Nc1ccc2c(c1)Cc1cc(Br)ccc1-2	111% (inactive)
CN(CCCCN(C)CCOS(C)(=O)=O)CCOS(C)(=O)=O	101% (inactive)
CCn1cnc2c(Nc3cccc(Cl)c3)nc(N[C@@H]3CCCC[C@@H]3N)nc21	11.4% (inactive)
CC(=O)OC[C@]1(C)C=C2C(=O)[C@](C)(O)C3(CC3)C(C)=C2[C@H]1OC(=O)N(C)CCN(C)C(=O)OC(C)(C)C	-47% (active)
CC(C)(C)C(=O)OCOP(=O)(OCOC(=O)C(C)(C)C)C1CCCN(O)C1=O (stereo unspecified)	36.6% (inactive)
C[C@]12CCc3nc(Nc4ccccc4F)sc3C1=CC[C@@H]1[C@@H]2CC[C@]2(C)C(=O)CC[C@@H]12	52.5% (inactive)
O=[N+]([O-])c1cc([N+](=O)[O-])c(Cl)cc1Cl	-66.5% (active)
NC(=O)c1c(Br)n(C2OC(CO)C(O)C2O)c2ncnc(N)c12 (stereo unspecified)	1.13% (active)
O=[N+]([O-])/C=C\c1ccc(Cl)c(Cl)c1	-26.3% (active)
CCOC(=O)C(Cc1ccc(N(CCCl)CCCl)cc1)NC(=O)C(CC(C)C)NC(C)=O (stereo unspecified)	44.4% (inactive)
C[C@@H]1CCC2[C@@H](C)[C@H](OC(=O)CCC(=O)NCCNC(=O)Cc3cc(=O)oc4cc(N(C)C)ccc34)O[C@@H]3O[C@]4(C)CC[C@@H]1C23OO4 (stereo partly specified)	19.2% (inactive)
ClCCN(CCCl)c1ccc(-n2cnc3c(Cl)ncnc32)cc1	46.9% (inactive)
COc1cccc(/C=C/[N+](=O)[O-])c1	-25.3% (active)
COc1cc2c(c(OC)c1OC)-c1ccc([O-])c(=O)cc1[C@@H](NC(C)=O)CC2.COc1cc2c(c(OC)c1OC)-c1ccc([O-])c(=O)cc1[C@@H](NC(C)=O)CC2.[Cu+2]	-18.8% (active)
CCCCCCCC(=O)OCC(=O)[C@]1(O)Cc2c(O)c3c(c(O)c2[C@@H](OC2CC(N)C(O)C(C)O2)C1)C(=O)c1c(OC)cccc1C3=O (stereo partly specified)	-80.5% (active)
CCCC(C)C1(CC)C(=O)NC(=O)N(C)C1=O (stereo unspecified)	97.9% (inactive)
CC1(C)N=C(N)N=C(N)N1c1ccc(OCCCNC(=O)Nc2ccc(S(=O)(=O)F)cc2)c(Cl)c1	31.5% (inactive)
COC(=O)[C@@H](C)C[C@H](Cc1ccccc1)NC(=O)c1csc([C@@H](C[C@H](C(C)C)N(C)C(=O)C2(NC(=O)[C@H]3CCCCN3C)CCC2)OC(C)=O)n1	-25.3% (active)
CNC(=O)Oc1ccc(C(C)(C)C)cc1OC(=O)NC	97% (inactive)
C/C(=C\c1ccn(-c2ccc(N)cc2)n1)[C@@H]1C[C@@H]2O[C@]2(C)CCC[C@H](C)[C@H](O)[C@@H](C)C(=O)C(C)(C)[C@@H](O)CC(=O)O1	-33.6% (active)
Nc1ccc(Cl)cc1	105% (inactive)
Nc1ccc2c(c1)oc1ccccc12	94.7% (inactive)

Tested on: SW-620 colon
Assay: as above
Settings: 10 µM unless noted

Structure (SMILES)	growth
COC(=O)N[C@H]1CCc2c(Br)c(OC)c(OC)c(OC)c2-c2ccc(SC)c(=O)cc21	17.5% (inactive)
O=C(N/N=C/c1ccc(N(CCCl)CCCl)cc1)c1cccc2ccccc12	54.1% (inactive)
O=[N+]([O-])c1c(Br)sc(Br)c1[N+](=O)[O-]	-77% (active)
COC(=O)C12CC(NC(=O)c3csc([C@@H](C[C@H](C(C)C)N(C)C(=O)[C@@H](NC(=O)[C@H]4CCCCN4C)C(C)C)OC(C)=O)n3)(C1)C2	27.4% (inactive)
CC(=O)OC1CCC2(C)C(CCC3C2CC(=O)C2(C)C3CC(Sc3ccc(N(CCCl)CCCl)cc3)C2C(C)=O)C1 (stereo unspecified)	68.4% (inactive)
Oc1c(CCl)cc(Cl)cc1CCl	115% (inactive)
CC(=O)OCc1cc[c]([Hg][Cl])o1	25.4% (inactive)
COc1ccc(O)c(CNC(=O)CN2CCCC2=O)c1	101% (inactive)
CC12CCC(O)CC1=CCC1C2CCC2(C)C(O)CCC12 (stereo unspecified)	105% (inactive)
Cc1ccc(C(=O)NCCCOc2ccc(N3C(N)=NC(N)=NC3(C)C)cc2Cl)cc1S(=O)(=O)F	65.1% (inactive)
Cn1cc(C=O)c2nccnc21	110% (inactive)
CC(=O)O[C@@H]1CC[C@]2(C)[C@H]3CC[C@]4(C)C(=O)CC[C@H]4[C@@H]3C[C@@H]3SC(N)=N[C@@]32C1	44.1% (inactive)
OCCNC(Cc1ccccc1)c1ccc2c(c1)OCO2 (stereo unspecified)	109% (inactive)
Nc1ccc2c(c1)Cc1cc(Br)ccc1-2	108% (inactive)
CN(CCCCN(C)CCOS(C)(=O)=O)CCOS(C)(=O)=O	74.1% (inactive)
CCn1cnc2c(Nc3cccc(Cl)c3)nc(N[C@@H]3CCCC[C@@H]3N)nc21	-4.4% (active)
CCCCCC1(CCBr)C(=O)NC(=O)NC1=O	101% (inactive)
CC(=O)OC[C@]1(C)C=C2C(=O)[C@](C)(O)C3(CC3)C(C)=C2[C@H]1OC(=O)N(C)CCN(C)C(=O)OC(C)(C)C	10.4% (inactive)

Structure (SMILES)	growth
CC(C)(C)C(=O)OCOP(=O)(OCOC(=O)C(C)(C)C)C1CCCN(O)C1=O (stereo unspecified)	22.9% (inactive)
C[C@]12CCc3nc(Nc4ccccc4F)sc3C1=CC[C@@H]1[C@@H]2CC[C@]2(C)C(=O)CC[C@@H]12	-12.6% (active)
O=[N+]([O-])c1cc([N+](=O)[O-])c(Cl)cc1Cl	-77.1% (active)
NC(=O)c1c(Br)n(C2OC(CO)C(O)C2O)c2ncnc(N)c12 (stereo unspecified)	1.1% (active)
O=[N+]([O-])/C=C\c1ccc(Cl)c(Cl)c1	-6.79% (active)
CCOC(=O)C(Cc1ccc(N(CCCl)CCCl)cc1)NC(=O)C(CC(C)C)NC(C)=O (stereo unspecified)	9.17% (active)
C[C@@H]1CCC2[C@@H](C)[C@H](OC(=O)CCC(=O)NCCNC(=O)Cc3cc(=O)oc4cc(N(C)C)ccc34)O[C@@H]3O[C@]4(C)CC[C@@H]1C23OO4 (stereo partly specified)	25.3% (inactive)
ClCCN(CCCl)c1ccc(-n2cnc3c(Cl)ncnc32)cc1	-73.8% (active)
COc1cccc(/C=C/[N+](=O)[O-])c1	77.5% (inactive)
CC(=O)O[C@H]1CC[C@]2(C)[C@H]3CC[C@]4(C)[C@@H](OC(C)=O)CC[C@H]4[C@@H]3[C@@H](C)[C@]2(O)C1	104% (inactive)
COc1cc2c(c(OC)c1OC)-c1ccc([O-])c(=O)cc1[C@@H](NC(C)=O)CC2.COc1cc2c(c(OC)c1OC)-c1ccc([O-])c(=O)cc1[C@@H](NC(C)=O)CC2.[Cu+2]	19.3% (inactive)
CCCCCCCC(=O)OCC(=O)[C@]1(O)Cc2c(O)c3c(c(O)c2[C@@H](OC2CC(N)C(O)C(C)O2)C1)C(=O)c1c(OC)cccc1C3=O (stereo partly specified)	-62.5% (active)
CCCC(C)C1(CC)C(=O)NC(=O)N(C)C1=O (stereo unspecified)	101% (inactive)
CC1(C)N=C(N)N=C(N)N1c1ccc(OCCCNC(=O)Nc2ccc(S(=O)(=O)F)cc2)c(Cl)c1	20.6% (inactive)
COC(=O)[C@@H](C)C[C@H](Cc1ccccc1)NC(=O)c1csc([C@@H](C[C@H](C(C)C)N(C)C(=O)C2(NC(=O)[C@H]3CCCCN3C)CCC2)OC(C)=O)n1	23% (inactive)
CNC(=O)Oc1ccc(C(C)(C)C)cc1OC(=O)NC	94.8% (inactive)
C/C(=C\c1ccn(-c2ccc(N)cc2)n1)[C@@H]1C[C@@H]2O[C@]2(C)CCC[C@H](C)[C@H](O)[C@@H](C)C(=O)C(C)(C)[C@@H](O)CC(=O)O1	38.3% (inactive)
Nc1ccc(Cl)cc1	103% (inactive)
